Laboratory results from PubChem BioAssay (Tox21).
Results filed as inconclusive are left out. Unmarked numbers belong to inactive results. Calls of active or inactive are those of the source. Calls come from the whole dose curve; as a rule, active = well fitted cell-killing curve with a large enough effect in the repeat runs; inconclusive = weak or mixed curves, or effect the other way; inactive = flat fitted curve, though single readings scatter.

experiment: Human pregnane X receptor (PXR) small molecule agonists, qHTS cell viability counter screen (AID 1346977); details: PXR-Luc HepG2 viability, CellTiter-Fluor, 24 h; series mostly up to 92.4 µM; activity change, negative = cytotoxicity: at the top concentration; note: nearly all actives have a fitted effect of over 50% in size
From the text: U.S. Tox21 Program National Center for Advancing Translational Sciences [NCATS] NIH Chemical Genomics Center [NCGC] U.S. Environmental Protection Agency [EPA] National Institutes of Environmental Health Sciences [NIEHS] National Toxicology Program [NTP] U.S. Food and Drug Administration [FDA] Tox21 Assay Overview: The human pregnane X receptor (hPXR) regulates the expression of several drug metabolizing enzymes and induction of these proteins is a major mechanism for developing drug resistance in cancer. One such key enzyme catalyzing the drug metabolism is cytochrome P450 3A4 (CYP3A4). Changes in CYP3A4 expression affect drug metabolism, thereby reducing the therapeutic efficacy and altering toxicological response to a drug and which finally causes adverse drug interaction. To screen Tox21 libraries for compounds that activate hPXR-mediated CYP3A4 gene expression, PXR-Luc HepG2 cells were used. Also cytotoxicity of the compounds was tested in parallel by measuring the cell viability using CellTiter-Fluor assay system in the same wells.
Tox21 Assay Protocol Summary: PXR-Luc HepG2 cells were dispensed at 2,000 per well in 5uL of assay medium containing 5% charcoal-stripped FBS into white solid bottom 1536-well plates (Corning Life Sciences, Corning, NY) using a Multidrop Combi (Thermo Scientific, Waltham, MA) dispenser. The assay plates were incubated at 37 C and 5% CO2 for 5hr, and then 23nL of compounds dissolved in DMSO and positive control were transferred using a Pintool station (Wako, San Diego, CA). The assay plates were incubated at 37C and 5% CO2 for 24hr. For cytotoxicity read, after 23hr incubation at 37C, 1uL CellTiter-Fluor reagent (Promega Corporation, Madison, WI) was added to each well of the assay plates using Flying Reagent Dispenser (FRD, Aurora Discovery, San Diego, CA). After 1hr incubation at 37C and 5% CO2, the fluorescence signal was quantified using a ViewLux plate reader (PerkinElmer, Shelton, CT).
% is set by controls: 0 for no effect and ±100 for the full control effect; potency is the fitted concentration of half-maximal effect.

SMILES | activity change, negative = cytotoxicity | Potency
CC(=O)Nc1ccn(C2COC(COC(=O)c3ccccc3)O2)c(=O)n1 (stereo not given) | 14% [at 42.5 µM] | –
CCOc1ccc(NC(C)=O)cc1N | -0.859% | –
Cc1ccc(NC(=O)c2ccc(CN3CCN(C)CC3)cc2)cc1Nc1nccc(-c2cccnc2)n1 | – | 23.7 µM (active)
COc1ccc(/C=C/S(=O)(=O)NC(=O)c2ccc(C)cc2Cl)cc1 | -0.845% | –
CCCCOc1ccc(N)cc1 | -1.17% | –
Clc1nc2ccccc2nc1Cl | 0.608% | –
CC(COc1ccccc1)NC(C)C(O)c1ccc(O)cc1 (stereo not given) | -12.4% [at 42.5 µM] | –
COc1ccc(C(=O)Nc2ccccc2)cc1[N+](=O)[O-] | -3.99% | –
CC(CCl)OC(C)CCl (stereo not given) | 6.5% | –
CC/C=C\CCO | 8.62% | –
O=C(Nc1ccccc1)c1cc([N+](=O)[O-])ccc1Cl | -4.05% | –
CC1(COc2ccc(CC3SC(=O)NC3=O)cc2)CCCCC1 (stereo not given) | -10.9% [at 42.5 µM] | –
CCCC1CCOC(C)S1 (stereo not given) | 8.26% | –
CCOCCn1c(N2CCCN(C)CC2)nc2ccccc21 | -10.6% [at 42.5 µM] | –
CCC1=C(C)CN(C(=O)NCCc2ccc(S(=O)(=O)NC(=O)NC3CCC(C)CC3)cc2)C1=O (stereo not given) | -4.22% [at 42.5 µM] | –
CCC(C)CCCC(C)(C)O (stereo not given) | -1.2% | –
O=C(C1CCCCC1)N1CC(=O)N2CCCc3ccccc3C2C1 (stereo not given) | 0.153% [at 42.5 µM] | –
O=Cc1ccc([N+](=O)[O-])cc1 | -2.84% | –
CCC(C)C1N=C(C)C(C)S1 (stereo not given) | -4.07% | –
CC1(C)CC(=O)CC(C)(C)N1 | 15.5% | –

SMILES | activity change, negative = cytotoxicity | Potency
Cc1cc(N)n(-c2ccccc2)n1 | 0.443% | –
O=C1CCCN1CCO | -5.17% | –
CCC(C(=O)O)c1ccc(N2Cc3ccccc3C2=O)cc1 (stereo not given) | 21.1% [at 42.5 µM] | –
COc1ccnc2c1CCCCC2S(=O)c1nc2ccccc2[nH]1 (stereo not given) | -4.23% [at 42.5 µM] | –
O=C(O)c1cccnc1Nc1cccc(C(F)(F)F)c1 | 5.98% [at 42.5 µM] | –
Clc1ccccc1-c1nc(-c2ccncc2)no1 | -0.49% [at 42.5 µM] | –
C[C@H]1C[C@H]2[C@@H]3CCC4=CC(=O)C=C[C@]4(C)[C@@]3(F)[C@@H](O)C[C@]2(C)[C@@]1(O)C(=O)COP(=O)(O)O | 15.2% | –
CO[C@@H]1[C@@H](O[C@@H]2O[C@H](C)[C@@H](O[C@H]3C[C@@](C)(O)[C@@H](O)[C@H](C)O3)[C@H](N(C)C)[C@H]2O)[C@@H](CC=O)C[C@@H](C)[C@@H](O[C@@H]2CC[C@H](N(C)C)[C@@H](C)O2)/C=C/C=C/C[C@@H](C)OC(=O)C[C@H]1OC(C)=O | – | 26.6 µM (active)
O=c1c2ccccc2oc2ccccc12 | 8.65% | –
CS(C)=O | 6.2% | –
CCOC(OCC)OCC | 14.6% | –
C=CC(=O)OCCCCCCCCCC | 3.66% | –
CCOc1ccc2c(c1)C(C)CC(C)(C)N2 (stereo not given) | -2.47% | –
Cc1cccc(C)c1NC(=O)CN1CCCC1 | -0.601% [at 42.5 µM] | –
COc1ccc(/C=C/c2cc(OC)cc(=O)o2)cc1 | -13.9% [at 42.5 µM] | –
O=[N+]([O-])c1ccccc1CCO | 9.62% | –
O=C(Cl)c1ccc(F)c(Cl)c1 | -1.37% | –
O=S(=O)(O)c1cc(Cl)c(Cl)cc1Cl | 15.8% | –
CCC[Si](OC)(OC)OC | -0.621% | –
CC(=O)OCC(=O)[C@@]1(O)CC[C@H]2[C@@H]3CCC4=CC(=O)C=C[C@]4(C)[C@@]3(F)[C@@H](O)C[C@@]21C | 14.1% [at 42.5 µM] | –
